Reference: PubChem BioAssay (Tox21)
Values joined by “and” are separate entries in the source; they are usually repeats but may differ in a detail not shown here. Equal entries are not always repeated. Results filed as inconclusive are left out. Where a call stands in place of a potency, no number is given. More than one record can exist for a structure, and the calls need not agree. Active and inactive are the calls of the source. The call rests on the fitted dose curve; in most records, active means well fitted curve in the direction sought with a large enough effect in the repeat runs; inconclusive means weak or mixed curves; inactive means no such curve, though single readings can be large; an effect the other way counts as inactive or inconclusive.

Key:
[1] = Human pregnane X receptor (PXR) small molecule agonists, qHTS cell viability counter screen (AID 1346977); conditions: PXR-Luc HepG2 viability, CellTiter-Fluor, 24 h; series mostly up to 92.4 µM; further: nearly all actives have a fitted effect of over 50% in size; further: potency means the concentration at half of the fitted maximal effect
In short: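 Fluorescence read-out (CellTiter-Fluor) of viability in PXR-Luc HepG2 cells, multiplexed with the luciferase agonist read. Compounds in DMSO added after 5hr plating; 24hr total exposure at 37C, 5% CO2.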

[2] = Caspase-3/7 induction in HepG2 cells by small molecules, qHTS assay (AID 1346978); conditions: HepG2 caspase-3/7 activation, Caspase-Glo luminescence, 17 h; series mostly up to 92.4 µM; further: nearly all actives have a fitted effect of over 15% in size
In short: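 Caspase-3/7 induction was measured by Caspase-Glo 3/7 luminescence (30 min, room temperature) after a 17 hr compound exposure of wild-type HepG2 cells seeded at 2,000 per well and pre-incubated 5 hr.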

[3] = Caspase-3/7 induction in CHO-K1 cells by small molecules, qHTS cell viability counter screen (AID 1346979); conditions: CellTiter-Fluor fluorescence, 17 h; series mostly up to 92.4 µM; further: nearly all actives have a fitted effect of over 35% in size; further: potency means the concentration at half of the fitted maximal effect
In short: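 CHO-K1 wt, 1,500 cells/well; 5hr pre-incubation 37C/5% CO2; compound pin transfer (DMSO); 16hr exposure; CellTiter-Fluor added, 1hr, fluorescence read.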

[4] = Caspase-3/7 induction in CHO-K1 cells by small molecules, qHTS assay (AID 1346980); conditions: CHO-K1 caspase-3/7 induction, Caspase-Glo luminescence, 17 h; series mostly up to 92.4 µM; further: nearly all actives have a fitted effect of over 15% in size
In short: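 Luminescent Caspase-Glo 3/7 read (30min, room temperature) quantified apoptosis induction. Cells were wild-type CHO-K1, treated with compound for 17hr at 37 C and 5% CO2.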

[5] = Caspase-3/7 induction in HepG2 cells by small molecules, qHTS cell viability counter screen (AID 1346981); conditions: CellTiter-Fluor fluorescence, 17 h; series mostly up to 92.4 µM; further: nearly all actives have a fitted effect of over 30% in size; further: potency means the concentration at half of the fitted maximal effect
In short: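 Counter screen for cytotoxicity: HepG2 exposed 16 hr to compounds, then CellTiter-Fluor viability signal (fluorescence, 1 hr reagent incubation).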

[6] = biological target: Nuclear receptor subfamily 1 group I member 2 (Homo sapiens) (UniProt O75469); experiment: Human pregnane X receptor (PXR) small molecule agonists, qHTS assay (AID 1346982); conditions: PXR-Luc HepG2, CYP3A4 luciferase reporter, 24 h; series mostly up to 92.4 µM; further: nearly all actives have a fitted effect of over 35% in size; further: potency means the concentration at half of the fitted maximal effect
Chain of Nuclear receptor subfamily 1 group I member 2 (Homo sapiens) (O75469 whole entry, looked up): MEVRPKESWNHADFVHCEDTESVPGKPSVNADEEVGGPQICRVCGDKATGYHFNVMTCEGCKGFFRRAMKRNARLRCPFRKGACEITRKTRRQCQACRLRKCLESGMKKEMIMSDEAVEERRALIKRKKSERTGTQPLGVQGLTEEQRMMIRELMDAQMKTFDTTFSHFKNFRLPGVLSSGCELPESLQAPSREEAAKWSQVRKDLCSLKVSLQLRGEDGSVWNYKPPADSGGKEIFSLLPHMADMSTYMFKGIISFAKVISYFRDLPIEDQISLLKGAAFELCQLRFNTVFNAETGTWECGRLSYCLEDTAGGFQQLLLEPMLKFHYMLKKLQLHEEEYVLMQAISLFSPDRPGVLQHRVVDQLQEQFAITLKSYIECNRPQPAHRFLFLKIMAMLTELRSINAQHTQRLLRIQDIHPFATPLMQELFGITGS
In short: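 Luminescence (ONE-Glo, 30 min RT) after 24 hr compound exposure of PXR-Luc HepG2 cells; cells rested 5 hr post-plating in 5% charcoal-stripped FBS medium.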

[7] = biological target: Nuclear receptor subfamily 1 group I member 2 (Rattus norvegicus) (UniProt Q9R1A7); experiment: Rat pregnane X receptor (rPXR) activation by small molecules, qHTS assay (AID 1346983); conditions: rPXR luciferase reporter cells, One-Glo luminescence, 24 h; stronger effect = higher value; further: nearly all actives have a fitted effect of over 20% in size
Chain of Nuclear receptor subfamily 1 group I member 2 (Rattus norvegicus) (Q9R1A7 whole entry, looked up): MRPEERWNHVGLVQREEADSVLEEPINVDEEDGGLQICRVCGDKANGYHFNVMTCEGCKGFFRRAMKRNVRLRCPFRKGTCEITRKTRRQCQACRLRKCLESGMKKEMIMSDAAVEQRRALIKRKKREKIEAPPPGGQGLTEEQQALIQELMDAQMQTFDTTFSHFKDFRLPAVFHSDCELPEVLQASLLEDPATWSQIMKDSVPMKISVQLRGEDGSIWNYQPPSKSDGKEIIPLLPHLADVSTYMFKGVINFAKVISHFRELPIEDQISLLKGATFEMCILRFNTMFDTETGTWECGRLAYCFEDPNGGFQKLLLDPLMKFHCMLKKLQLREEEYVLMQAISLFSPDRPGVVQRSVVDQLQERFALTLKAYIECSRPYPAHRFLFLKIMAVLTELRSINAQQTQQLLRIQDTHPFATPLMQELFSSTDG
In short: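 Luminescent readout (One-Glo luciferase, 30 min room temperature) followed 24 hr compound treatment at 37 C of rPXR cells plated 2,000 per well and preincubated 5hr; qHTS format with compounds delivered in DMSO.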

[8] = biological target: Nuclear receptor subfamily 1 group I member 2 (Homo sapiens) (UniProt O75469); experiment: CYP3A4 induction through human pregnane X receptor (PXR) by small molecules, qHTS assay (AID 1346984); conditions: DPX-2 HepG2 PXR, CYP3A4-luciferin luminescence, 24 h; series mostly up to 46.1 µM; further: nearly all actives have a fitted effect of over 40% in size
In short: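 DPX-2 reporter cells; 24h cpd, 37C; Luciferin-IPA 3uM final x3h; One-Glo 30 min RT; lumi read.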

[9] = biological target: Nuclear receptor subfamily 1 group I member 2 (Homo sapiens) (UniProt O75469); experiment: Human pregnane X receptor (PXR) activation by small molecules, qHTS assay (AID 1346985); conditions: DPX-2 HepG2 CYP3A4-luciferase, 24 h; series mostly up to 38.3 µM; further: nearly all actives have a fitted effect of over 40% in size
In short: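 DPX-2 cells (HepG2 co-transfected with a PXR response element and a CYP3A4-promoter luciferase construct) were seeded at 2,000 per well, rested 5 hr at 37C, then exposed to DMSO-dissolved compounds for 24 hr. Activation was read as luciferase luminescence.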

[10] = biological target: Cytochrome P450 2D6 (Homo sapiens) (UniProt P10635); experiment: Cytochrome P450 Family 2 Subfamily D Member 6 (CYP2D6) small molecule antagonists: luciferase reporter qHTS assay (AID 1671196); conditions: P450-Glo CYP2D6 enzyme assay, luciferin luminescence, 1 h; series mostly up to 115 µM; further: nearly all actives have a fitted effect of over 50% in size; further: potency means the concentration at half of the fitted maximal effect
Chain of Cytochrome P450 2D6 (Homo sapiens) (P10635 whole entry, looked up): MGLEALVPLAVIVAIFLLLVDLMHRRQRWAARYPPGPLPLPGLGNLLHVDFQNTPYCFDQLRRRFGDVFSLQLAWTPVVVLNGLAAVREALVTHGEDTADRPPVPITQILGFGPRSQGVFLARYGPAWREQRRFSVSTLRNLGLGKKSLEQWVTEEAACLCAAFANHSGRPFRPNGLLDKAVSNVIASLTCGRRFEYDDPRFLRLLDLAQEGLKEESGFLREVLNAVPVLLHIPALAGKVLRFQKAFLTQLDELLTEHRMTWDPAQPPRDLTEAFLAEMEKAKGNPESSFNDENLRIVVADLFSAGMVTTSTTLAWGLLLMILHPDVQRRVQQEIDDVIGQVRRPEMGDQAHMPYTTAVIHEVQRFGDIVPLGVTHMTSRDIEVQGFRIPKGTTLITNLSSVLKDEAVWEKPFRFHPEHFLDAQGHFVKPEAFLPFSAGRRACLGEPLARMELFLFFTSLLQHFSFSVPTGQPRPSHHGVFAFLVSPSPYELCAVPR
In short: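 Inhibition of CYP2D6 was gauged by loss of luminescence, since light produced tracks the luciferin generated from a proluciferin substrate. A 10 min room-temperature preincubation preceded 1 h NADPH-supported turnover.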

Row | SMILES | Potency [1] | Potency [2] | Potency [3] | outcome [4] | Potency [5] | Potency [6] | max activation [7] | Potency [8] | outcome [9] | Potency [10]
1 | COC(=O)c1cccnc1 | inactive | inactive | inactive | inactive | inactive | inactive | -1.84% (inactive) | inactive | inactive | inactive
2 | N#Cc1ccccc1 | inactive | inactive | inactive | inactive | inactive | inactive |  |  |  | inactive
3 | Cc1ccc(S(=O)(=O)N=C=O)cc1 | 28.2 µM (active) and inactive | inactive | 6.73 µM (active) and inactive | inactive | 53.4 µM (active) and inactive | inactive |  |  |  | inactive
4 | COC(=O)CCCC(=O)OC | inactive | inactive | 54 µM (active) and inactive | inactive | inactive | inactive |  |  |  | inactive
5 | CC(=O)OCc1ccccc1 | inactive | inactive | inactive | inactive | inactive | inactive |  |  |  | inactive
6 | COc1ccc(CCC(C)=O)cc1 | inactive | inactive | inactive | inactive | inactive | inactive |  |  |  | inactive
7 | CCCCCC(=O)O | inactive | inactive | inactive | inactive | inactive | inactive |  |  |  | inactive
8 | CC(C)(C)c1cc(Cc2cc(C(C)(C)C)c(O)c(C(C)(C)C)c2)cc(C(C)(C)C)c1O | inactive | inactive | inactive | inactive | inactive | inactive |  |  |  | inactive
9 | CCCCOC(=O)c1ccc(N)cc1 | inactive | inactive | inactive | inactive | inactive | 53.8 µM (active) and 23.7 µM (active) |  |  |  | 
10 | CNC(=S)N(C)C | inactive | inactive | inactive | inactive | inactive | 61.7 µM (active) and inactive |  |  |  | inactive
11 | COCCOC(=O)c1ccccc1C(=O)OCCOC | inactive | inactive | inactive | inactive | inactive | inactive |  |  |  | inactive
12 | CCCCCCCCCCN | inactive | inactive | inactive | inactive | inactive |  |  |  |  | 35.8 µM (active) and 12.6 µM (active)
13 | COc1ccc([N+](=O)[O-])cc1N | inactive | inactive | inactive | inactive |  |  |  |  |  | inactive
14 | C=CC(=O)OCCC(=O)O | inactive | inactive | inactive | inactive | inactive |  |  |  |  | 23.2 µM (active) and inactive
15 | COc1ccc(C)cc1N | inactive | inactive | inactive | inactive | inactive |  |  |  |  | 24.3 µM (active) and 25.2 µM (active)
16 | CC1(C)OC[C@@H]2O[C@@]3(C(=O)O)OC(C)(C)O[C@H]3[C@@H]2O1 | inactive | inactive | inactive | inactive | inactive |  | -1.74% (inactive) | inactive | inactive | inactive
17 | O=C(O)CCCCCCCCC(=O)O | inactive | inactive | inactive | inactive | inactive | inactive |  |  |  | inactive
18 | COCCCN | inactive | inactive | inactive | inactive | inactive |  |  |  |  | inactive
19 | O=S(=O)(O)c1ccc(N=Nc2c(O)ccc3cc(S(=O)(=O)O)ccc23)cc1 | 39.8 µM (active) and 30.6 µM (active) | inactive | 54.7 µM (active) and 27.3 µM (active) | inactive | 54.7 µM (active) and 30.6 µM (active) | inactive |  |  |  | 31.8 µM (active)
20 | CCCCC(C=O)CC (centres undefined) | inactive | inactive | inactive | inactive | inactive |  |  |  |  | inactive
21 | CSc1ccc(Cl)cc1 | inactive | inactive | inactive | inactive | inactive |  |  |  |  | inactive
22 | CCCCCCCCCCO | inactive | inactive | inactive | inactive | inactive |  |  |  |  | inactive
23 | CCOCC(=O)O | inactive | inactive | inactive | inactive | inactive |  |  |  |  | 32.4 µM (active) and 31.7 µM (active)
24 | CC(C)CC(C)O (centres undefined) | inactive | inactive | inactive | inactive | inactive |  |  |  |  | inactive
25 | O=C(O)/C=C/C(=O)O | inactive | inactive | inactive | inactive | inactive |  |  |  |  | 37.6 µM (active) and inactive
26 | COc1ccc(OC)cc1 | inactive | inactive | inactive | inactive | inactive |  |  |  |  | inactive
27 | c1ccc(Oc2ccccc2)cc1 | inactive |  | inactive | inactive | inactive | inactive |  |  |  | 
28 | CC(C)OC(=O)COc1ccc(Cl)cc1Cl | inactive |  | inactive | inactive | inactive |  |  |  |  | 
29 | CC(=O)OCCOC(C)=O | inactive | inactive | inactive | inactive | inactive | inactive |  |  |  | inactive
